Results: PubChem BioAssay AID2401 (Southern Research Specialized Biocontainment Screening …, 2010)
In all, about 2,200 compounds went through this assay and about 530 (24%) were called active.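 How the source made its calls: active means inhibition above a set limit at one or more concentrations of the dose series; inactive means inhibition under that limit at every dose.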 Only a sample is shown. Measured potencies and affinities stand elsewhere.

assay: nmpC-GFP reporter counter-screen in S. Typhimurium, dose response, counter-screen for PhoP regulon inhibitor project, Salmonella Typhimurium, GFP fluorescence (AID 2401); conditions: 4 h; series mostly up to 150 µM;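 further: S. typhimurium with Mg-insensitive nmpC-GFP reporter grown at 10 µM Mg2+; drop in reporter fluorescence reflects general culture growth inhibition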

Compound	outcome
O=C(Nc1cc(C(F)(F)F)ccc1N1CCOCC1)c1ccc(Br)o1	inactive
Cc1nc(N2CCN(Cc3ccc4c(c3)OCO4)CC2)nc2c1C(=O)CC(c1ccco1)C2 (stereo not given)	inactive
CC1CCN(S(=O)(=O)c2cccc(C(=O)N(C)C3CCS(=O)(=O)C3)c2)CC1 (stereo not given)	inactive
CN1c2ccccc2C(O)=C(C(=O)Nc2ccccc2)S1(=O)=O	inactive
O=C(N/N=C/c1ccc(F)cc1)c1cc(-c2ccco2)nc2ccccc12	inactive
COC(=O)C1=C(C)N(C)C(=O)/C1=C\c1ccco1	inactive
O=C(COc1ccccc1)NC(=S)Nc1ccc2c3c(cccc13)CC2	inactive
Cc1ccc(C(=O)CSc2ncnc3sc4c(c23)CCCC4)cc1	inactive
COc1ccc(N2CCN(C(=O)CN(c3cccc(Br)c3)S(C)(=O)=O)CC2)cc1	inactive
O=C(/C=C/c1ccco1)Oc1cc(Br)cc(/C=N/NC(=O)c2ccccc2O)c1	inactive
CCN1CCN(C(=O)c2ccc3c(=O)n(Cc4ccccc4OC)c(=S)[nH]c3c2)CC1	inactive
Cc1cc(C)nc(Nc2ccc(N3CCCC3)cc2)n1	inactive
O=C(NCCc1ccccc1)c1ccc2nc(-c3ccco3)c(-c3ccco3)nc2c1	inactive
Clc1ccc(OCCn2ccnc2)c(Br)c1	inactive
O=C(NC1CCN(C(=O)N2c3ccccc3Sc3ccccc32)CC1)c1ccco1	inactive
CCn1c2ccccc2c2cc(C3N=C(N)Nc4nc5ccccc5n43)ccc21 (stereo not given)	inactive
O=C(CN1CCN(c2ccccn2)CC1)Nc1ccc(Oc2ccccc2)cc1	inactive
COc1ccc(OC)c(C2=Nn3c(nnc3-c3cc(OC)c(OC)c(OC)c3)SC2)c1	inactive
O=C1CCCc2nc(N3CCN(Cc4ccccc4)CC3)ncc21	inactive
COc1ccc(Nc2sc(C(=O)Nc3cccc(Cl)c3)c(N)c2C(=O)Nc2ccccc2OC)cc1	inactive
O=S(=O)(c1ccc(F)c2ccccc12)N1CCCCC1	inactive
Cn1ccnc1SCC(=O)Nc1sccc1C#N	inactive
Cn1cc(C(CC(=O)O)C(=O)O)c2ccccc21 (stereo not given)	inactive

Compound	outcome
c1ccc2c(N3CCCCCC3)nc(-c3ccncc3)nc2c1	inactive
CCOC(=O)c1cnc2ccc(OCC)cc2c1N1CCN(c2ccccc2)CC1	inactive
Cc1ccc(NC(=O)CCCSc2nc3ccccc3[nH]2)cc1	inactive
CCN(CCO)Cc1csc2ccccc12	inactive
CC(C)CCNC(=O)C12CN(Cc3ccccc3)CC1C(c1cccc([N+](=O)[O-])c1)=NO2 (stereo not given)	inactive
CCCn1c(NCc2c[nH]c3ccccc23)nc2ccccc21	inactive
COc1ccc(-c2cc(C(=O)Nc3ccc(S(=O)(=O)Nc4ncccn4)cc3)c3ccccc3n2)cc1	inactive
Nc1nc(C2CCCCC2)cs1	inactive
Clc1ccc(-n2ncc3c(NCc4cccs4)ncnc32)cc1	inactive
CC(C)Cc1nc2ccc(N)cc2[nH]1	inactive
COc1cccc(-c2nnc3sc(-c4ccc(C)cc4)nn23)c1	inactive
Cc1nc2c(C(=O)NCCC(C)C)c[nH]n2c(=O)c1Cc1ccccc1F	inactive
CC(C)(C)NC(=O)CSc1nnc(-c2ccncc2)o1	inactive
CCCCCCC(=O)N(O)C1CC(=O)N(c2ccc(C)cc2)C1=O (stereo not given)	inactive
O=C(c1ccco1)[C@@H]1[C@@H]2C(=O)N(c3ccc(F)cc3)C(=O)[C@@H]2[C@H]2C=Cc3ccccc3N21	inactive
CCC(=O)NC1=C(NC(C)c2ccccc2)C(=O)c2ccccc2C1=O (stereo not given)	inactive
O=S(=O)(c1ccc(NC(=S)Nc2ccc3c(c2)OCO3)cc1)N1CCOCC1	inactive
Nc1ccc(N(c2ccccc2)c2ccc(N)cc2)cc1	inactive
CSc1nsc(SCC(=O)Nc2ccc(C(C)=O)cc2)n1	inactive
O=C(Cc1cccs1)N(c1ccccc1)C1C=CS(=O)(=O)C1 (stereo not given)	inactive
O=C(OCC(=O)c1ccc(S(=O)(=O)N2CCCC2)cc1)C1=COCCO1	inactive
NNC(=S)Nc1ccc(Cl)cc1	inactive
COc1ccc2cc(C#N)c(NC(C)C)nc2c1	inactive

Compound	outcome
NC(=S)c1cc2ccc(O)cc2oc1=O	inactive
Cc1ccc(NC(=S)NCCc2ccccc2)c(C)c1	inactive
CNC(=O)CSc1nnc(-c2cccnc2)n1CCc1ccccc1	inactive
COc1nc(N(c2ccccc2)c2ccccc2)nc(-n2ccnc2)n1	inactive
COc1cc(CNc2ccc(CNc3ncn[nH]3)cc2)ccc1OCc1ccccc1	inactive
CCc1cccc(NC(=O)CCCSc2nc3ccccc3[nH]2)c1	inactive
CC(C)Nc1cc(C(F)(F)F)nc(-c2ccccn2)n1	inactive
O=C1c2ccccc2C(=O)N1Cc1nc(-c2ccccn2)no1	inactive
S=c1nc(-c2ccccc2)oc2c1CCCC2	inactive
c1ccc(-c2ncnc3nc4n(c23)CCC4)cc1	inactive
O=C(Nc1cccc2ccccc12)OC1C=CS(=O)(=O)C1 (stereo not given)	inactive
Cc1cccc(-n2c(SCC(N)=O)nc3c(c2=O)C2(CCCC2)Cc2ccccc2-3)c1	inactive
COc1ccc(Nc2nc(-c3cccc([N+](=O)[O-])c3)nc3ccccc23)cc1	inactive
C=CCSc1nnc(-c2ccc(Cl)cc2Cl)o1	inactive
c1ccc(-c2nnc(SCCC3OCCCO3)o2)cc1	inactive
COc1ccc(S(=O)(=O)n2nc(OC(=O)c3ccccc3Br)cc2N)cc1	inactive
COc1ccc(N(C(=O)CCl)C(C(=O)NCCc2ccccc2)c2cccs2)cc1 (stereo not given)	inactive
CCC(=O)c1ccc(OCC(O)CNCc2ccc(F)cc2)cc1 (stereo not given)	inactive
COc1cccc(OCC(O)CN2CCN(c3ccccn3)CC2)c1 (stereo not given)	inactive
COc1ccc(NC2=Nc3cccc4cccc2c34)cc1	inactive
COc1ccc(C2=C(Nc3ccc(C)cc3)c3ccccc3C2=O)cc1	inactive
Cc1cc(Nc2ccccc2)nc2cc(O)ccc12	inactive
Cc1cc(=O)oc2cc(OCC(O)CN3CCc4ccccc4C3)ccc12 (stereo not given)	inactive

Compound	outcome
C=CCN(C(=O)c1cccc(S(=O)(=O)N2CCN(C)CC2)c1)c1nc(-c2ccccc2)cs1	inactive
O=C(O)CCc1nnc2n(Cc3ccc(F)cc3)c(=O)c3ccccc3n12	inactive
Cc1nc(-c2ccccn2)sc1C(=O)Nc1ccc(F)cc1F	inactive
CN(C(=O)/C=C/c1ccccc1)C1CCS(=O)(=O)C1 (stereo not given)	inactive
COc1ccccc1N1CCN(c2ccc(-c3ccccc3)nn2)CC1	inactive
COc1cc(CNCc2ccccn2)ccc1OCC(=O)NC(C)(C)C	inactive
Cc1ccc(NS(=O)(=O)c2ccccc2)c2c1CC(C)(C)O2	inactive
Cc1cc(C)nc(N(C#N)C(C)C(=O)N(C)C)n1 (stereo not given)	inactive
Cc1cc2cc(CCNC(=O)c3cccs3)c(=O)[nH]c2cc1C	inactive
Cc1ccc(C(=O)Nc2ccccc2C(N)=O)o1	inactive
COc1cccc(Cn2cnc3c(NS(=O)(=O)c4cccc(Cl)c4Cl)c(C)c(C)cc32)c1	inactive
CC(C)(C)c1ccc(NC(=O)COC(=O)c2ccc([N+](=O)[O-])s2)cc1	inactive
Cc1[nH]c2ccccc2c1C(=O)CN1CCSCC1	inactive
Cc1cc(=O)oc(C)c1C(=O)NCc1cccnc1	inactive
Cc1nn(CCOc2ccccc2)c(=O)n1-c1ccc(F)cc1	inactive
Cc1ccc(C(=O)NNc2c3ccccc3nc3ccccc23)cc1	inactive
O=C(NCc1ccco1)c1c2c(nc3ccccc13)CCC2	inactive
Cc1cccc(OCC(=O)NNc2c3ccccc3nc3ccccc23)c1	inactive
Cc1cccc(NC(=O)Cn2c(/C=C/c3ccccc3)nc3ccccc32)c1	inactive
Cc1ccc(CSCc2nc3ccccc3[nH]2)cc1	inactive
Cc1ccccc1NC(=O)c1sc2nc3c(c(-c4ccco4)c2c1N)CCC3	inactive
Cn1c(-c2ccc3c(c2)OCO3)cnc1NCc1cccc(Cl)c1	inactive
CC(=O)c1c(C)n([O-])c2ccccc2[n+]1=O	inactive

Compound	outcome
COC(=O)c1sccc1NC(=O)C1C2C=CC(O2)C1C(=O)O (stereo not given)	inactive
COC(=O)c1ccc2nc(C(F)(F)F)[nH]c2c1	inactive
N#CCCN(C(=O)CN1C(=O)NC2(CCCC2)C1=O)c1ccccc1F	inactive
O=C1C(Nc2ccccc2)=C/C(=N/S(=O)(=O)c2cccs2)c2ccccc21	inactive
COc1cc(C=O)ccc1OCCCOc1ccccc1[N+](=O)[O-]	inactive
Cc1snc(S(=O)(=O)/C(C#N)=N\Nc2ccccc2)c1C#N	inactive
Cc1ccsc1C=Nc1ccc(O)cc1	inactive
C(=Nc1ccc(Nc2ccccc2)cc1)c1ccc2ccccc2c1	inactive
Cc1nnc(NC(=O)CSc2ncnc3scc(-c4ccccc4)c23)s1	inactive
Cc1onc(-c2c(F)cccc2Cl)c1C(=O)Nc1cccc(Cn2cccn2)c1	inactive
CCOc1ccc(NC(=O)CCC(=O)n2nc(C)cc2C)cc1	inactive
COc1cc(OC)c(C(=O)Nc2ccc(S(=O)(=O)Nc3ncccn3)cc2)cc1OC	inactive
COc1nccnc1NS(=O)(=O)c1ccc(NC(=S)NC(=O)c2cccnc2)cc1	inactive
CCOC(=O)Cc1ccc2sc(-c3ccccc3)nc2c1	inactive
Cc1ccc(-c2nc3ccccc3s2)cc1S(=O)(=O)N1CCCC1	inactive
COc1ccc(C2=NOC(C(=O)Nc3ccc(C)cc3)C2)cc1OC (stereo not given)	inactive
COc1cccc(C2CC(c3ccccc3OC)n3nc(N)nc3N2)c1 (stereo not given)	inactive
CCCc1cc(C(=O)NNC(=S)NC(C)c2ccccc2)cs1 (stereo not given)	inactive
Cc1ccc(-n2sc3ccccc3c2=O)cc1S(=O)(=O)N1CCCCC1	inactive
CCNC(=O)COC(=O)CCC(=O)c1cccs1	inactive
FC(F)(F)c1cc(C(F)(F)F)c2ccc(Oc3ccccc3)nc2n1	inactive
O=C(Cc1ccccc1)NCc1ccc(F)cc1	inactive
Fc1ccccc1COc1ccc(Br)cc1CNCc1ccncc1	inactive
